Anthrax LF prot = Bacillus anthracis LF protease inhibitors, primary screen, biochemical, multiplex microsphere, MLPCN library. Lethal factor (Bacillus anthracis), P15917. AID 588501, 2011. multiplex microsphere protease cleavage assay. 360,000 compounds, 0.12% hits. inhibition, % at 10 µM; note: plate controls were buffer without enzyme for full effect and enzyme alone for no effect
Target sequence (P15917 whole entry, looked up): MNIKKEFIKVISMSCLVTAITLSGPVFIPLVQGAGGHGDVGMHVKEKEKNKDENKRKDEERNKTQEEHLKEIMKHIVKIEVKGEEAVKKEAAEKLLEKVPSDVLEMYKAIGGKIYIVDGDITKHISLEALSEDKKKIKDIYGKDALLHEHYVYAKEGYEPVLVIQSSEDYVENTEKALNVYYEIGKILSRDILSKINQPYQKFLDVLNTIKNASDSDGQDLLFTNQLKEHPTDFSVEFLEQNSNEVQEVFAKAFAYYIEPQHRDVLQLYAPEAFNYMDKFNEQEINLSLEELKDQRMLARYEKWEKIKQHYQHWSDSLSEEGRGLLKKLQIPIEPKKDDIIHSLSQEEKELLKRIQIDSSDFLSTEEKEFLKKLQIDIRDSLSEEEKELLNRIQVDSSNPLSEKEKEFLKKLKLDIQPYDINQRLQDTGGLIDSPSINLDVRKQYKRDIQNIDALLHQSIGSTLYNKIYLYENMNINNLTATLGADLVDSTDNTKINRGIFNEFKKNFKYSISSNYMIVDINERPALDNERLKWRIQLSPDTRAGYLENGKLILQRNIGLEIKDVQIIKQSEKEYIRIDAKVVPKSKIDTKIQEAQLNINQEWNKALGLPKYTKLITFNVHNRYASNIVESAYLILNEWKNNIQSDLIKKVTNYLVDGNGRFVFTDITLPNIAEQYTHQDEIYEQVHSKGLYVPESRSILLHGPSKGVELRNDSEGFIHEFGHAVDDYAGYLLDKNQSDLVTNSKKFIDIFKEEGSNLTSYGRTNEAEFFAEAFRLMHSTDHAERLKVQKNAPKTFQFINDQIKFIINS
BoNT-A LC inh2 = BoNT/A light chain protease inhibitors, primary screen, biochemical, flow cytometry, MLPCN library. Botulinum neurotoxin type A light chain protease (Clostridium botulinum A str. ATCC 3502). multiplex microsphere protease substrate cleavage. inhibition, % at 10 µM. 360,000 compounds, 0.17% hits. AID 588499, 2011; note: plate controls were buffer without enzyme for full effect and enzyme alone for no effect
Bead autofluor = compound fluorescence in toxin protease inhibitor counterscreen; fluorescence intensity (no concentration beside the values); 360,000 compounds, 3.1% hits; AID 624483; compound autofluorescence counterscreen, microsphere flow cytometry; hits give high values; in the data active = fluorescence intensity above about 16000; inconclusive = no clear call, values can overlap the other calls
BoNT-F LC inh = BoNT/F light chain protease inhibitors, primary screen, biochemical, flow cytometry, MLPCN library. Botulinum neurotoxin type F light chain protease (Clostridium botulinum). Multiplex microsphere protease cleavage assay. 360,000 compounds, 0.22% hits. inhibition, % at 10 µM; in the data active = inhibition above about 35%, passing the limit was not always enough; inconclusive = no clear call, values can overlap the other calls; note: plate controls were buffer without enzyme for full effect and enzyme alone for no effect
MazEF act = activators of E. coli MazEF toxin-antitoxin RNase, primary screen, biochemical, fluorescence, uHTS; FAM/BHQ RNA-DNA oligo cleavage fluorescence, 5 h; 350,000 compounds, 0.32% hits; activation, % at 20 µM; Endoribonuclease toxin MazF (Escherichia coli (strain K12)), P0AE70; in the data active = activation above about 50%
Active calls of the source: *. A selection: hits, their analogues and other compounds. The true share with any hit is near 3.7%. Cut-off read from the data, not from the text of the source, unless noted: active = inhibition above about 30%; inconclusive = no clear call, values can overlap the other calls; inactive = below that.

Screening Cc1ccc(OCC(=O)N2CCN(C3=NS(=O)(=O)c4ccccc43)CC2)cc1 returned Anthrax LF prot -2.3, BoNT-A LC inh2 -0.4, Bead autofluor 20779*, BoNT-F LC inh -2.6 and MazEF act 9.0.
For CCOC(=O)C1=C(C)OC(N)=C(C#N)C1c1ccc(OC)c(C)c1OC (stereo not given) the results were Anthrax LF prot 0.8, BoNT-A LC inh2 inconclusive, Bead autofluor 20362*, BoNT-F LC inh -2.5 and MazEF act -1.6.
`CCC(C)NCCOc1ccc(C)cc1[N+](=O)[O-]` (stereo not given) gave Anthrax LF prot -1.9, BoNT-A LC inh2 -0.8, Bead autofluor 4373, BoNT-F LC inh -3.5 and MazEF act -3.0.
CNCCCOc1ccc(C)cc1Br was read as Anthrax LF prot -0.8, BoNT-A LC inh2 inconclusive, Bead autofluor 20475*, BoNT-F LC inh -2.6 and MazEF act -3.9.
Screening CCOC(=O)C1=C(C)NC(C)=C(C(=O)OCC)C1c1cccc([N+](=O)[O-])c1 returned Anthrax LF prot 8.2, BoNT-A LC inh2 0.1, Bead autofluor 2842, BoNT-F LC inh -2.9 and MazEF act 8.5.
`COc1ccc(OCC(O)Cn2c(=N)n(CCN3CCCCC3)c3ccccc32)cc1` (stereo not given) gave Anthrax LF prot -3.3, BoNT-A LC inh2 0.0, Bead autofluor 5171, BoNT-F LC inh -1.9 and MazEF act 11.5.
For CCCNC(=O)C1CN(S(=O)(=O)c2ccccc2)CCN1S(=O)(=O)c1ccccc1 (stereo not given) the results were Anthrax LF prot -3.1, BoNT-A LC inh2 -0.1, Bead autofluor 7050, BoNT-F LC inh -3.7 and MazEF act -3.7.
`COc1ccc(N2C(=O)CCC(C(C)=O)=C2C)cc1` gave Anthrax LF prot -2.3, BoNT-A LC inh2 inconclusive, Bead autofluor 22405*, BoNT-F LC inh 1.3 and MazEF act -2.8.
For CCc1nc(CNC(=O)C2CCC(=O)N(Cc3cccc(OC)c3)C2)no1 (stereo not given) the results were Anthrax LF prot -1.5, BoNT-A LC inh2 -0.6, Bead autofluor 4247, BoNT-F LC inh -2.9 and MazEF act 8.5.
For CCC(C)C(N)C1=NC(C(=O)N[C@@H](CC(C)C)C(=O)N[C@H](CCC(=O)O)C(=O)N[C@H](C(=O)N[C@H]2CCCCNC(=O)[C@H](CC(N)=O)NC(=O)[C@@H](CC(=O)O)NC(=O)[C@H](Cc3cnc[nH]3)NC(=O)[C@@H](Cc3ccccc3)NC(=O)[C@H]([C@@H](C)CC)NC(=O)[C@@H](CCCN)NC2=O)[C@@H](C)CC)CS1 (stereo not given in full) the results were Anthrax LF prot 11.9, BoNT-A LC inh2 -0.8, Bead autofluor 5790, BoNT-F LC inh -7.2 and MazEF act 386.6*.
`Cc1ncoc1C(=O)Nc1ccccc1C(N)=O` gave Anthrax LF prot 0.3, BoNT-A LC inh2 -0.4, Bead autofluor 23428*, BoNT-F LC inh -1.8 and MazEF act -7.3.
O=C(Nc1ncc2c(n1)-c1ccccc1OC2)c1ccc(F)cc1 was read as Anthrax LF prot -6.8, BoNT-A LC inh2 -0.8, Bead autofluor 3958, BoNT-F LC inh -0.9 and MazEF act 4.0.
Screening CC(=O)Nc1ccc(NC(=O)COC(=O)c2ccc(S(=O)(=O)NCc3ccco3)cc2)cc1 returned Anthrax LF prot -12.3, BoNT-A LC inh2 -0.1, Bead autofluor 3599, BoNT-F LC inh -1.8 and MazEF act -1.4.
For COC(=O)Cc1c(C)c2ccc(OCc3nn[nH]n3)c(C)c2oc1=O the results were Anthrax LF prot -6.1, BoNT-A LC inh2 4.0, Bead autofluor 21317*, BoNT-F LC inh 3.1 and MazEF act 2.7.
`Cc1ccc(S(=O)c2ccc([N+](=O)[O-])c3nonc23)cc1` (stereo not given) gave Anthrax LF prot 4.3, BoNT-A LC inh2 4.5, Bead autofluor 2848, BoNT-F LC inh 0.4 and MazEF act 375.4*.
For CC(=NCCN1CCOCC1)c1c(O)n(-c2ccccc2C)c(=O)[nH]c1=O the results were Anthrax LF prot -0.2, BoNT-A LC inh2 -2.5, Bead autofluor 23519*, BoNT-F LC inh -2.2 and MazEF act 0.0.
For CC(=O)C1=C(c2cccc([N+](=O)[O-])c2)N(C(C)=O)n2c(C)nnc2S1 the results were Anthrax LF prot -0.3, BoNT-A LC inh2 0.2, Bead autofluor 2622, BoNT-F LC inh -6.4 and MazEF act 51.6*.
Screening CCc1nnc(NC(=O)Cn2nc(-c3ccccc3OC)ccc2=O)s1 returned Anthrax LF prot -3.3, BoNT-A LC inh2 inconclusive, Bead autofluor 22524*, BoNT-F LC inh 1.3 and MazEF act 44.5.
N#Cc1cnn2ccc(-c3cc(N4CCOCC4)ccc3[N+](=O)[O-])nc12 was read as Anthrax LF prot -1.8, BoNT-A LC inh2 0.6, Bead autofluor 3277, BoNT-F LC inh -2.3 and MazEF act 8.0.
`Cc1ccc(C)c(N2CCN(C(=O)CCCOc3cc(=O)n(C)c4ccccc34)CC2)c1` gave Anthrax LF prot -2.9, BoNT-A LC inh2 -2.3, Bead autofluor 10414, BoNT-F LC inh -6.2 and MazEF act 2.1.
CCOC(CCNC(=O)c1cn(C)c(=O)c2c1c1ccccc1n2C)OCC was read as Anthrax LF prot 69.3*, BoNT-A LC inh2 6.6, Bead autofluor 5221, BoNT-F LC inh 89.1* and MazEF act -6.2.
CCN(CC)CCCN(C(=O)c1ccc(OC)cc1)c1nc(-c2ccc(OC)cc2)cs1 was read as Anthrax LF prot 4.1, BoNT-A LC inh2 -5.9, Bead autofluor 4034, BoNT-F LC inh -22.0 and MazEF act 29.6.
CC1(NC(=O)N2CCCCC2)CCS(=O)(=O)C1 (stereo not given) was read as Anthrax LF prot -1.1, BoNT-A LC inh2 2.5, Bead autofluor 22585*, BoNT-F LC inh 3.2 and MazEF act 4.5.
C=CCN1/C(=C(\C#N)C2=NS(=O)(=O)c3ccccc32)N(C)c2ccccc21 was read as Anthrax LF prot -1.8, BoNT-A LC inh2 -0.9, Bead autofluor 16828*, BoNT-F LC inh 1.7 and MazEF act 0.8.
CCOc1ccc2oc(-c3ccccc3)c(C(=O)N3CCN(C)CC3)c2c1 was read as Anthrax LF prot 3.5, BoNT-A LC inh2 3.1, Bead autofluor 22066*, BoNT-F LC inh 4.7 and MazEF act -2.6.
CN1CC[n+]2cnc3ccccc3c21 was read as Anthrax LF prot -11.9, BoNT-A LC inh2 inconclusive, Bead autofluor 18857*, BoNT-F LC inh 5.5 and MazEF act -5.0.
For CC1CN/C(=C\C(=O)c2ccccc2)C(=O)N1 (stereo not given) the results were Anthrax LF prot -2.6, BoNT-A LC inh2 -0.8, Bead autofluor 3001, BoNT-F LC inh 7.0 and MazEF act 2.3.
COc1ccc(-c2oc3ccccc3c2C#CC(C)(C)O)cc1 was read as Anthrax LF prot -3.7, BoNT-A LC inh2 0.2, Bead autofluor 3799, BoNT-F LC inh -4.2 and MazEF act -6.3.
`CCC(C)(C)n1nnnc1CN1CCC(NC(=O)c2ccccc2C)CC1` gave Anthrax LF prot -9.6, BoNT-A LC inh2 -0.5, Bead autofluor 8605, BoNT-F LC inh -6.6 and MazEF act 9.3.
`CCOC(=O)N1CCC(NC(=O)C2CCN(C(=O)N3CC(C)Oc4ccccc43)CC2)CC1` (stereo not given) gave Anthrax LF prot -0.2, BoNT-A LC inh2 -0.9, Bead autofluor 16437*, BoNT-F LC inh 1.1 and MazEF act -1.0.

Screening results from PubChem BioAssay.
